Assay results taken from PubChem BioAssay AID1159580 (chemical genetic matrix, 2015).
The whole screen tested about 5,500 compounds, of which about 2,000 (36%) were called active. Not shown: some 18% with an inconclusive outcome. Rule as the data show it: active = normalized growth mostly below about 0.91 (no sharp cut-off); inconclusive = no clear call, values can overlap the other calls; inactive = mostly above about 0.92. This is one part of the list.

Test: chemical genetic growth profiling, strain panel (AID 1159580);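 also: tested at 20 µM; growth read once vehicle control cultures reached saturation at 30 °C; 1 = growth at the plate median or of vehicle wells; lower values mean less growth of the strain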
Settings: S. cerevisiae deletion strains, growth OD

Measured: normalized growth

COC(=O)c1cc(OC)c(OC)c(OC)c1NS(=O)(=O)c1cc(OC)ccc1OC
inactive: locus YAL013W, strain DEP1, hits give low values 0.999 | locus YBR229C, strain ROT2, hits give low values 0.999 | locus YCL061C, strain MRC1, hits give low values 0.974 | locus YDL101C, strain DUN1, hits give low values 0.968 | locus YDL134C, strain PPH21, hits give low values 1.02 | locus YDR150W, strain NUM1, hits give low values 0.984 | locus YEL061C, strain CIN8, hits give low values 1.03 | locus YGR078C, strain PAC10, hits give low values 0.983 | locus YGR229C, strain SMI1, hits give low values 1.01 | locus YHR030C, strain SLT2, hits give low values 0.965 | locus YHR087W, strain rtc3, hits give low values 1.03 | locus YJR043C, strain POL32, hits give low values 0.987 | locus YJR075W, strain HOC1, hits give low values 0.992 | locus YLR039C, strain RIC1, hits give low values 0.984 | locus YLR058C, strain SHM2 (second series), hits give low values 1.02 | locus YLR085C, strain ARP6, hits give low values 1.02 | locus YLR262C, strain YPT6, hits give low values 1.02 | locus YML094W, strain GIM5, hits give low values 1.04 | locus YMR219W, strain ESC1, hits give low values 1 | locus YMR263W, strain SAP30, hits give low values 1 | locus YNL128W, strain TEP1, hits give low values 1 | locus YNL153C, strain GIM3, hits give low values 0.992 | locus YNL298W, strain CLA4 (second series), hits give low values 0.987 | locus YNL322C, strain KRE1, hits give low values 0.996 | locus YNR030W, strain Alg12, hits give low values 1.01 | locus YOL006C, strain TOP1, hits give low values 0.981 | locus YPL055C, strain LGE1, hits give low values 1.03 | locus YPL241C, strain CIN2, hits give low values 0.983 | locus YPR135W, strain CTF4, hits give low values 0.969
